Rows were chosen to be rich in hits. Some 2% of all compounds tested hit in one or more screens of this group.
Abeta yeast res: qHTS for compounds that reverse cellular toxicity of Amyloid beta (A-beta) peptide in yeast: Primary Screen | AID 1347071, 2019 | yeast expressing A-beta42, growth rescue, OD600, 48 h; response scale: 0% DMSO, 100% iron-clioquinol control | Potency, µM (highest dose often 46.1 µM), most hits filed as activators | 410,000 tested, 0.063% active; further: nearly all actives have a fitted effect of over 55% in size
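Yeast A-beta toxicity model in growth medium with pinned compounds, 48 h at 30 C; growth read as absorbance at 600 nm. Normalized to FeCl3/clioquinol equimolar mix (positive) and DMSO (negative).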
TDP43 rescue: qHTS of TDP-43 Inhibitors; Potency, µM (series often up to 46.1 µM), inactives show top-dose growth rescue (activation), hits mostly activators; TDP-43 expressing yeast growth rescue, BacTiter-Glo, 24 h; 410,000 tested, 1.8% active; AID 652104, 2013; further: % of control where 0% means no effect; nearly all actives have a fitted effect of over 50% in size
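Cell-based yeast growth screen: TDP-43 expression induced in galactose, inoculum OD600=0.02 after raffinose pregrowth to mid-log. Read-out BacTiter-Glo luminescence at 24 hr, 30 deg C; inhibition of toxicity seen as signal increase.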
GRP78 ERSR act: qHTS for Inducers of the Endoplasmic Reticulum Stress Response (ERSR) in Human Glioma: qHTS; U87-MG GRP78 promoter luciferase reporter, 16 h; Potency, µM, for the others: top-dose activation, hits mostly activators; 420,000 tested, 0.02% active; AID 602332, 2012; further: series mostly up to about 76 µM; % of control where 0% means no effect; nearly all actives have a fitted effect of over 35% in size
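Stably transfected U87-MG human glioma cells carrying a GRP78-based luminescent sensor were seeded at 1000 cells/well, pin-dosed with compounds and incubated 16 h. Luciferase reagent was then added, and end-point luminescence was read after 10 min at room temperature.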
MBNL1 CUG block: qHTS Assay for Inhibitors of MBNL1-poly(CUG) RNA binding; AID 2675, 2010; Muscleblind-like protein 1 (Homo sapiens), Q9NR56; 280,000 tested, 0.036% active; Potency, µM (titrated, usually from 57.5 µM), for the others: at the highest dose activity change, negative = inhibition, hits mostly inhibitors; TR-FRET MBNL1-His/biotin-(CUG)12 binding, 665/545 ratio; active means well fitted inhibition curve with a large enough effect in the signal ratio, with a control signal flat, not every such curve was filed as active; inconclusive means small, poorly fitted or top-dose-only effect, or effect the other way, or a change in a side signal; inactive means no such curve, though single readings can be large or run the other way; the % refers to the signal ratio; further: on the % scale 0 is the no-effect control and ±100 the full control effect
Target sequence (Q9NR56 whole entry, looked up): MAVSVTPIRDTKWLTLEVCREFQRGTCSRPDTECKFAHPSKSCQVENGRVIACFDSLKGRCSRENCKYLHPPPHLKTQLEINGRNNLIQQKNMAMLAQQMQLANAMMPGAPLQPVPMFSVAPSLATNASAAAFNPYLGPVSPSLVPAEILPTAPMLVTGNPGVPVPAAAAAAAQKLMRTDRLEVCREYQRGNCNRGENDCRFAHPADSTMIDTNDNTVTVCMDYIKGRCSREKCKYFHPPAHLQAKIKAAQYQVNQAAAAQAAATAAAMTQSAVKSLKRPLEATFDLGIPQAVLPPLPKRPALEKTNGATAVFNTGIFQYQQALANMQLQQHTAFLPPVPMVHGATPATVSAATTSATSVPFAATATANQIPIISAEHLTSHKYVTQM
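TR-FRET readout: Ex 340 nm, 665/545 nm emission ratio, normalized to buffer-only (basal) and MBNL1-(CUG)12 controls. Complex of MBNL1-His with Biotin-(CUG)12, compounds 92 nM–58 uM, incubated 60 min at room temperature.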
aSyn yeast inh: qHTS of alpha-syn Inhibitors | Yeast expressing alpha-synuclein, growth rescue, BacTiter-Glo, 24 h | Potency, µM (doses to about 46.1 µM), inactives show at the highest dose growth rescue (activation), usual class: activators | 370,000 tested, 0.14% active | AID 652106, 2013; further: % of control where 0% means no effect; nearly all actives have a fitted effect of over 65% in size
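Readout is rescue of growth in alpha-synuclein-expressing yeast, so inhibitors of toxicity appear as activators. Growth after 24 hr at 30 deg C in galactose medium is quantified by luminescence.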
FUS yeast rescue: qHTS for Suppressors of FUS Proteinopathy: Primary screen using FUS-linked yeast assay; S. cerevisiae FUS-expressing, growth rescue, OD600, 24 h; Potency, µM (highest dose often 76.6 µM), hits mostly activators; 390,000 tested, 0.24% active;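 further: plate controls were DMSO vehicle for no effect and reference control for full effect; nearly all actives have a fitted effect of over 55% in size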
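Cultures pregrown in 2.5% raffinose medium are shifted to minimal medium containing 2% galactose to express toxic FUS. Compounds are tested at several concentrations. After 24hr at 30C, growth is quantified at 600 nm absorbance.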
The depositor's hits bear a star; i = inactive; ? = inconclusive; nt = not tested or not shown; [ ] = another dose, or the depositor's remark. Unless noted, the call rests on the fitted dose curve; in most records, active means well fitted curve in the direction sought with a large enough effect; inconclusive means small, poorly fitted or top-dose-only effect, or another doubt; inactive means no such curve, though single readings can be large; an effect the other way counts as inactive or inconclusive. Potency means the concentration at half of the fitted maximal effect.

SMILES	Abeta yeast res	TDP43 rescue	GRP78 ERSR act	MBNL1 CUG block	aSyn yeast inh	FUS yeast rescue
COc1ccc(F)cc1C1=CC(=O)C[C@H](c2ccc3c(c2)OCO3)C1	i	22µM*	1%	nt	1%	i
O=CNc1cc(-c2cccc(F)c2)cn2c(-c3ccc(F)c(Cl)c3)cnc12	i	16µM*	-2%	nt	-6%	i
CCn1cc2nc(SCC(=O)Nc3cc(OC)cc(OC)c3)n(Cc3ccc(Cl)cc3)c(=O)c2n1	i	3%	-3%	nt	nt	22µM*
Cc1nc2c(C)c(C)c(C)c(C)c2nc1C	i	5%	-11%	-5%	1%	i
CC(C)=N/N=C1/NC(=O)C(c2ccc(Cl)cc2)S1 (configuration not stated)	?	20µM*	-4%	nt	2%	nt
Cc1cccc(CSCCNC(=O)CSCc2ccc([N+](=O)[O-])cc2)c1	i	18µM*	8%	-13%	16%	i
CC(C)CN1C(=O)/C(=C/c2cccs2)NC1=S	i	25µM*	-4%	?	-23%	i
CC1CN(CCC(=O)N2CCCC(C(=O)c3nccn3C)C2)Cc2cc(Cl)ccc2O1 (configuration not stated)	nt	nt	-6%	nt	nt	nt
CC(C)[C@H]1COc2c3ccccc3nn21	nt	nt	nt	nt	nt	i
COc1ccc(C2=CC(=O)C[C@H](c3ccc(F)cc3)C2)c(OC)c1	i	22µM*	-1%	nt	6%	?
CN(C)c1ccc(-c2cc(NC=O)c3ncc(-c4ccc(F)c(Cl)c4)n3c2)cc1	i	22µM*	3%	nt	-6%	?
O=C(COC(=O)COc1ccc(Cl)cc1Br)NC1CCCCCC1	i	14%	0%	nt	7%	i
CCOc1ccc(C(=O)CC(NCc2cccs2)C(=O)O)cc1 (configuration not stated)	i	-16%	-13%	10%	11µM*	i
COc1ccc(-c2nnc(SCc3c(F)cccc3F)n2N)cc1	nt	nt	nt	nt	nt	i
Cc1ccnc(Nc2nc(-c3c(C)nc4sccn34)cs2)c1	i	7.1µM*	8%	-3%	nt	i
Cc1ccc(CNC(=O)c2sc3nc(-c4ccc(F)cc4)ccc3c2N)cc1	i	8%	17%	nt	nt	25µM*
Cc1ccc(NC(=S)Nc2cccnc2)c(S(=O)(=O)N2CCCCC2)c1	i	15%	-4%	-1%	0%	35µM*
CCOC(=O)N/N=C/c1cn(CCCOc2ccccc2)c2ccccc12	i	11µM*	-5%	?	9%	i
O=c1[nH]cnc2n[nH]nc12	nt	nt	-3%	nt	nt	nt
CCOc1ccc(N2C(=O)CC(Sc3n[nH]c(-c4ccccc4)n3)C2=O)cc1 (configuration not stated)	i	3.5µM*	3%	-6%	-54%	i
CN(C)c1ccc(/C=C\C=C/c2ccnc3ccccc23)cc1	nt	nt	-7%	nt	-66%	nt
O=C(NCc1ccncc1)c1cnn(-c2nccc(-c3cc4ccccc4o3)n2)c1C1CC1	nt	nt	-4%	nt	nt	nt
N#CCC[C@@H]1CC[C@]2(CCCN(S(=O)(=O)c3ccccc3)C2)O1	nt	nt	nt	nt	nt	i
Nc1cc(Cl)ccc1CN1C(=O)c2ccccc2C1=O	i	19%	3%	nt	-19%	i
COc1cc(N=Nc2ccc(Br)cc2)cc(C=O)c1O	i	13µM*	-3%	nt	-38%	i
SMILES	Abeta yeast res	TDP43 rescue	GRP78 ERSR act	MBNL1 CUG block	aSyn yeast inh	FUS yeast rescue
COc1cc(=O)n2c(c1C(=O)N(C)Cc1nccs1)CCN(Cc1cc3ccccc3s1)CC2	nt	nt	-1%	nt	nt	nt
O=C(CNc1ccc(Br)cc1)c1ccc(O)cc1	i	10µM*	-1%	18%	-27%	i
C=CCNC(=S)N/N=C/c1cn(C)c2ccccc12	?	20µM*	4%	-6%	-11%	i
CN(C)c1ccc(/C=C/c2c(F)cnc3ccccc23)cc1	nt	nt	4%	nt	1%	nt
O=C(NCCN1CCOCC1)c1cnn(-c2nccc(-c3cc4ccccc4o3)n2)c1C1CC1	nt	nt	-4%	nt	nt	nt
O=C(c1cc(-c2ccc3c(c2)OCO3)on1)N1CCN(c2ccccc2)CC1	i	28%	1%	-11%	3%	i
COc1cc2c(NC3CCN(C)CC3)nc(N3CCCN(C)CC3)nc2cc1OCc1ccccc1	nt	nt	nt	nt	-11%	nt
CC(C)Oc1ccc(C(=O)NCC2Cc3cc(Cl)cc(-c4ncccn4)c3O2)cc1 (configuration not stated)	nt	nt	-1%	nt	nt	nt
Cc1cnc(-n2ncc(C(=O)NCCCc3ccncc3)c2C)nc1-c1ccc(F)cc1	nt	nt	-2%	nt	nt	nt
O=C1c2ccccc2C(=O)N1CCc1ccccc1	i	11µM*	-1%	nt	24%	i
O=C(O)c1ccc(NCc2ccncc2)cc1	i	-33%	-4%	-3%	-7%	i
Cc1ccccc1CSCc1ccc(C(=O)NCCc2ccccc2)o1	i	35µM*	-2%	nt	22%	i
Cc1cnc(C)c(-c2cc(F)cc3c2OC(CNC(=O)C2CCOC2)C3)n1 (configuration not stated)	nt	nt	-2%	nt	nt	nt
COc1cc(NC(=O)C2CCCN(S(=O)(=O)c3cccs3)C2)cc(OC)c1 (configuration not stated)	nt	nt	nt	nt	nt	i
Nc1ccc(Br)c2c1C(=O)c1ccccc1C2=O	i	6.3µM*	-2%	?	18%	i
c1nc(NCC2CCCCO2)c2cc(-c3ccc4c(c3)OCO4)ccc2n1 (configuration not stated)	nt	nt	nt	nt	nt	i
COc1ccc(-c2noc(=O)n2Cc2ccccc2Cl)cc1	i	20µM*	-8%	-13%	4%	i
CN(C)c1ccc(/C=N\NC(=O)c2cccc(S(=O)(=O)N(C)C)c2)cc1	nt	nt	nt	nt	nt	i
O=S(=O)(NCc1csc(-c2cccs2)n1)c1cccc(C(F)(F)F)c1	i	18µM*	-6%	nt	1%	i
COc1ccc(-c2cc3c(c4c2ccn4C)C2CCC3O2)cn1 (configuration not stated)	i	13µM*	-2%	nt	?	i
COC(=O)C1CN(C2CCCC2)CCS(=O)(=O)N1Cc1ccc(F)cc1 (configuration not stated)	nt	nt	nt	nt	nt	i
O=C(Nc1cccn(Cc2c(Cl)cccc2Cl)c1=O)c1ccccc1Cl	i	4µM*	0%	7%	-11%	i
